Compounds without any hit were thinned out: in the full panel of roughly 83,000, 20% have a hit.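 Each cell line was grown in a 96-well plate and treated with one concentration of compound for 48 hours. Values below 10 were considered active.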 A number with no mark means an inactive call. Calls of active or inactive are those of the source.
Key:
Test in all cases: NCI-60 one-dose screen, 48 h (100 = growth as untreated, 0 = no growth, -100 = all killed)
Details in all cases: 10 µM unless noted
NCI-H226 lung = tested on: NCI-H226 lung
NCI-H322M lung = tested on: NCI-H322M lung
HOP-62 NSCLC = tested on: HOP-62 NSCLC
NCI-H460 lung = tested on: NCI-H460 lung
HOP-92 NSCLC = tested on: HOP-92 NSCLC
NCI-H522 lung = tested on: NCI-H522 lung
A549/ATCC NSCLC = tested on: A549/ATCC NSCLC
786-0 renal = tested on: 786-0 renal
COLO 205 colon = tested on: COLO 205 colon
DU-145 prostate = tested on: DU-145 prostate
K-562 leukemia = tested on: K-562 leukemia
MALME-3M melanoma = tested on: MALME-3M melanoma
MDA-MB-231 breast = tested on: MDA-MB-231 breast
RXF 393 renal = tested on: RXF 393 renal
SF-268 CNS = tested on: SF-268 CNS
SF-295 CNS = tested on: SF-295 CNS
SF-539 CNS = tested on: SF-539 CNS
UACC-257 melanoma = tested on: UACC-257 melanoma
M14 melanoma = tested on: M14 melanoma

Which growth (NCI-H226 lung) does the source give for `CC(C)C[C@@H](NC(=O)[C@@H](Cc1ccccc1)NC(=O)c1cnccn1)B1Oc2ccc(C[C@H](NC(=O)[C@H](Cc3ccc4c(c3)OB([C@@H](CC(C)C)NC(=O)[C@@H](Cc3ccccc3)NC(=O)c3cnccn3)O4)NC(=O)[C@@H](N)CC3CCC4OB([C@@H](CC(C)C)NC(=O)[C@@H](CC5CCCCC5)NC(=O)C5CNCCN5)OC4C3)C(=O)NCCCC[C@@H]3NC(=O)[C@@H](Cc4ccccc4)NC(=O)[C@H](CC(=O)O)NC(=O)CNC(=O)[C@H](CCCNC(=N)N)NC3=O)cc2O1` (stereo partly specified) here?
Its growth is -50.2% (active).

And the growth (NCI-H322M lung)?
Its growth is -8.33% (active).

And the growth (HOP-62 NSCLC)?
The growth was -43.2% (active).

And the growth (NCI-H460 lung)?
The growth was -54.8% (active).

And the growth (HOP-92 NSCLC)?
The growth was -74.1% (active).

And the growth (NCI-H522 lung)?
The growth was -43.4% (active).

And the growth (A549/ATCC NSCLC)?
The growth was -49.5% (active).

What about the growth (786-0 renal) of the same molecule?
The growth was -12.6% (active).

And the growth (COLO 205 colon)?
Its growth is -72.6% (active).

And the growth (DU-145 prostate)?
The growth was -44.8% (active).

And the growth (K-562 leukemia)?
Its growth is -0.546% (active).

What about the growth (MALME-3M melanoma) of the same molecule?
The growth was -20.3% (active).

What about the growth (MDA-MB-231 breast) of the same molecule?
Its growth is -7.69% (active).

And the growth (RXF 393 renal)?
Its growth is -89.2% (active).

And the growth (SF-268 CNS)?
Its growth is -52.7% (active).

And the growth (SF-295 CNS)?
The growth was -68.6% (active).

What about the growth (SF-539 CNS) of the same molecule?
Its growth is -37.6% (active).

And the growth (UACC-257 melanoma)?
Its growth is -11.7% (active).

What about the growth (M14 melanoma) of the same molecule?
The growth was 0.189% (active).

Which results are given for `O=S(=O)(Nc1ccc(NS(=O)(=O)c2ccccc2)c(Cl)c1)c1ccccc1`?
growth (NCI-H226 lung): 102%; growth (NCI-H322M lung): 115%; growth (HOP-62 NSCLC): 110%; growth (NCI-H460 lung): 102%; growth (HOP-92 NSCLC): 95.3%; growth (NCI-H522 lung): 77.7%; growth (A549/ATCC NSCLC): 101%; growth (786-0 renal): 103%; growth (COLO 205 colon): 114%; growth (DU-145 prostate): 109%; growth (K-562 leukemia): 95.4%; growth (MALME-3M melanoma): 103%; growth (MDA-MB-231 breast): 104%; growth (RXF 393 renal): 108%; growth (SF-268 CNS): 101%; growth (SF-295 CNS): 94.6%; growth (SF-539 CNS): 105%; growth (UACC-257 melanoma): 103%; growth (M14 melanoma): 101%

Which results are given for `COc1cc(C(=O)/C=C/c2cccnc2Nc2ccc(Cl)cc2)cc(OC)c1OC`?
growth (NCI-H226 lung): -82.7% (active); growth (NCI-H322M lung): 9.66% (active); growth (HOP-62 NSCLC): -68.6% (active); growth (NCI-H460 lung): 4.24% (active); growth (HOP-92 NSCLC): -54.5% (active); growth (NCI-H522 lung): -58.4% (active); growth (A549/ATCC NSCLC): -29.2% (active); growth (786-0 renal): -83.4% (active); growth (COLO 205 colon): -81.4% (active); growth (DU-145 prostate): -59.2% (active); growth (MALME-3M melanoma): -48.1% (active); growth (MDA-MB-231 breast): -50.7% (active); growth (RXF 393 renal): -85.7% (active); growth (SF-268 CNS): -87.7% (active); growth (SF-295 CNS): 7.32% (active); growth (SF-539 CNS): -80.2% (active); growth (UACC-257 melanoma): -63.5% (active); growth (M14 melanoma): -47.4% (active)

— PubChem BioAssay (NCI)
